# Source: PubChem BioAssay
# Shown are actives, neighbours in structure and some others; about 1% of the full set was active somewhere.
# Eya2 inh: blocks the phosphatase activity of human Eya2; 330,000 tested, 0.006% active; Potency, µM (series often up to 76.9 µM), without a hit: top-dose activity, negative = inhibition, usual class: inhibitors; O00167; AID 488837; recombinant Eya2, OMFP fluorescence dephosphorylation (OMFP is methylfluorescein phosphate)
#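 Eya2 (0.2 uM) preincubated 10 min at ambient with compound, then OMFP substrate added at 50 uM; 10 min reaction in 50 mM HEPES pH 7.5, 50 mM NaCl, 5 uM MgCl2, 0.05% BSA, 1 mM DTT. Fluorescence read at Ex 485/Em 525 nm.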
# TrxR1 substrate: is turned over as a substrate by rat TrxR1. O89049. purified TrxR1 substrate turnover, NADPH consumption readout. Potency, µM (highest dose often 114 µM), for inactives: at the highest dose activity change, negative = substrate turnover. 390,000 tested, 0.01% active. AID 588456; note: nearly all actives have a fitted effect of over 50% in size
#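 Rat TrxR1, dispensed at 90 nM, was prereduced with 400 uM NADPH (final) for 5 min at ~22 deg C, then incubated with compound 15 min before 400 uM selenite. A first-read NADPH fluorescence drop versus no-compound background flagged substrates.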
# rTrxR1 inhibitor: rat TrxR1 inhibition | recombinant rTrxR1, NADPH fluorescence consumption, selenite substrate | Potency, µM (top dose mostly 114 µM), for inactives: top-dose activity change, negative = inhibition, usual class: inhibitors | 390,000 tested, 1% active | O89049; note: nearly all actives have a fitted effect of over 65% in size
#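 Rat TrxR1 (90 nM in the dispensed reagent) was pre-reduced with 400 uM NADPH for 5 min at room temperature, then incubated with compound for 15 min. After 400 uM selenite was added, NADPH fluorescence (Ex 340/Em 450 nm) was followed for 8 min.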
# RGS4 inhibitor: blocks human RGS4-accelerated GTP hydrolysis. P49798. Transcreener GDP fluorescence polarization, RGS4-accelerated GTP hydrolysis. Potency, µM (top dose mostly 114 µM), for inactives: at the top dose activity change, negative = inhibition, most hits filed as inhibitors. 390,000 tested, 0.039% active; note: nearly all actives have a fitted effect of over 75% in size
# Target sequence (P49798 whole entry, looked up): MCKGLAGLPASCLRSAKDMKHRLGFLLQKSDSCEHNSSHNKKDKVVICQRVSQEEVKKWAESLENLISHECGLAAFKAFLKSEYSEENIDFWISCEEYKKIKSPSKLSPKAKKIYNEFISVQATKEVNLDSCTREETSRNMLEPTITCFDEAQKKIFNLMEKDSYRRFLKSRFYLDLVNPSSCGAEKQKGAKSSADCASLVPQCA
#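 MLSMR compounds (23 nl, pin-transferred) preincubated 10 min at room temperature with a 500nM (2x) first reagent, then RGS4 at 900nM (2x) plus Transcreener GDP mix added; fluorescence polarization (620/688 nm) read before and after 90 min at 30 °C.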
# USP2a block: inhibitors of human ubiquitin-specific protease USP2a; AID 463254; O75604; Potency, µM (highest dose often 38.3 µM), inactives show at the highest dose activity change, negative = inhibition, hits mostly inhibitors; 330,000 tested, 0.01% active; USP2 core, Ub-CHOP2 coupled fluorogenic reporter, 485/531;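 note: plate controls were DMSO wells for no effect and full inhibition by NEM control for full effect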
#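 Deubiquitinase activity read as fluorescence (485/531 nm) after Ub-CHOP2 cleavage activates the enterokinase reporter on its substrate; USP2 core 10nM, Ub-CHOP2 and substrate 25nM each, 30min compound preincubation then 60min RT; data normalized to NEM, curves fitted.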
# GALK inhibitor: inhibitors of human galactokinase. Purified GALK, Kinase-Glo residual ATP luminescence. Potency, µM (doses to about 57.5 µM), for the others: at the highest dose activity change, negative = inhibition, hits mostly inhibitors. AID 1868. P51570. 270,000 tested, 0.007% active
# Target sequence (P51570 whole entry, looked up): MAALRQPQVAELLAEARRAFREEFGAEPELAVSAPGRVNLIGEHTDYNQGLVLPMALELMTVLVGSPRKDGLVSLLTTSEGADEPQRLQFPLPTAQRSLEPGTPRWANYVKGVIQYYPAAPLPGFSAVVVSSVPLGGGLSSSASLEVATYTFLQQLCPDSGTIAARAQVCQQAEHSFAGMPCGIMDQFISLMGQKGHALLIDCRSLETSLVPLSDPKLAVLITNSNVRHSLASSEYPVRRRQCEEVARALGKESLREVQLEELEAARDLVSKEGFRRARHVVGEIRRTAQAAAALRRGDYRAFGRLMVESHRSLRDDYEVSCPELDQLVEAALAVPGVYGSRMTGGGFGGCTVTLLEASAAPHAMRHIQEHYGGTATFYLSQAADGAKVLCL
#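 Quantitative HTS: GALK 5 nM, ATP 35 uM, galactose 100 uM, 1 h room temperature, then luciferase-based ATP detection.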
# Numbers without * were called inactive; i = inactive; ? = inconclusive; nt = no result given; ! = not confirmed by another sample; [ ] = another dose, or the depositor's remark. Calls come from the whole dose curve; as a rule, active = well fitted curve in the direction sought with a large enough effect; inconclusive = small, poorly fitted or top-dose-only effect, or another doubt; inactive = no such curve, though single readings can be large; an effect the other way counts as inactive or inconclusive. Unless noted, % is set by controls: 0 for no effect and ±100 for the full control effect; potency is the fitted concentration of half-maximal effect.
SMILES,Eya2 inh,TrxR1 substrate,rTrxR1 inhibitor,RGS4 inhibitor,USP2a block,GALK inhibitor
CC(NC(=O)/C=C/c1ccco1)c1nc2ccccc2n1Cc1ccccc1F (stereo not drawn),-1%,-16%,50µM*,-50%,-6%,0%
Cc1ccc(CN(C)C(=O)c2cc(Br)c(Br)s2)o1,2%,-4%,50µM*,-51%,-1%,-2%
O=C(CC(Nc1ccc(Cl)cc1Cl)C(=O)O)c1ccccc1 (stereo not drawn),1%,1%,25µM*,-39%,-2%,-1%
N#C/C(=C\c1ccccn1)c1nc2ccccc2s1,16%,-5%,56µM*,-35%,9%,3%
CNS(=O)(=O)c1cccc(C(=O)OCc2cc(C(C)=O)ccc2OC)c1,8%,5%,18%[57.1 µM],-18%,0%,-6%
Cc1oc(-c2ccccc2)nc1CS(=O)CC(=O)N1CCc2ccccc2C1 (stereo not drawn),0%,3%,20µM*,-16%,0%,3%
NC(=O)NCCC[C@H](N)C(=O)O,nt,nt,nt,i,nt,nt
C/C=C\C=C/C(=O)Nc1cccc(C2=NOC3(C2)C[C@@H](C(N)=O)N(C(=O)COc2ccc(Cl)cc2)C3)c1 (stereo partly drawn),2%,-3%,5.6µM*,?,-11%,-4%
Cc1ccc(-c2ccccc2NC(=O)CS(=O)CC(=O)Nc2ccc(C)c(Cl)c2)o1 (stereo not drawn),8%,1%,3.5µM*,?,1%,7%
C[N+]1(CC(=O)c2ccc3ccccc3c2)CCOCC1,nt,20%,21%,nt,nt,nt
Cc1onc(-c2ccccc2)c1C(=O)n1nnc2ccccc21,-4%,8%[57.1 µM],?,5%[11.4 µM],0%,1%
COC(=O)c1ccccc1NC(=S)NC(=O)C1CCCCC1,-5%,-3%,16µM*,-31%,-1%,0%
O=C(C[n+]1ccccc1)c1ccc(I)cc1,nt,2%,10%,nt,nt,nt
COc1cccc(-c2nc(C#N)c(N3CCN(C(=O)c4ccco4)CC3)o2)c1,6%,182%,140%,0%,-4%,4%
COC(=O)Cn1c(=NC(=O)CCS(=O)(=O)c2ccccc2)sc2c(OC)ccc(OC)c21,5%,-2%,28µM*,-25%,2%,5%
O=c1oc2ccccc2c(N2CCCCC2)c1CN1CCCCC1,1%,0%,25µM*,-20%,2%,-2%
C=CC[C@H](c1ccc(F)cc1)N(CC(C)C)S(=O)(=O)C=C,nt,-8%,0%,nt,nt,nt
Oc1c(C(c2ccccc2)N2CCOCC2)ccc2ccccc12 (stereo not drawn),nt,-12%,3.2µM*,?,nt,nt
Cc1cccc(NS(=O)(=O)c2ccc3c(c2)[C@H]2C=CC[C@H]2[C@@H](c2ccc(F)cc2)N3)c1,nt,5%,3%,-25%,nt,nt
O=C(c1ccoc1)N1CCC2(CC1)Oc1ccc(F)cc1C(=O)C21CC(c2ccc(Cl)cc2)=NO1 (stereo not drawn),-1%,-10%,71µM*,-18%,1%,5%
N#C/C(=C\c1ccc(O)c(O)c1)C(=O)NCCCCc1ccccc1,nt,nt,nt,i,nt,nt
Nc1cccc[n+]1C(c1ccnc2ccccc12)[n+]1ccccc1N,nt,4%,-2%,nt,nt,nt
O=S(=O)(c1ccc2ccccc2c1)N1CCOCC1,4%,4%,17%,8%,1%,-1%
CC(=O)C1=C(C)OC(N)=C(C#N)C1c1ccco1 (stereo not drawn),2%,2%[57.1 µM],11µM*,0%,3%,-3%
O=C(CCl)N(c1ccccc1)C1CCCCC1,-21%,14%[57.1 µM],3.2µM*,12%,-1%,-3%
SMILES,Eya2 inh,TrxR1 substrate,rTrxR1 inhibitor,RGS4 inhibitor,USP2a block,GALK inhibitor
Cc1ccc2c(c1)CC1(CN2C)C(=O)OC(C)(C)OC1=O,-18%,2%,20µM*!,-1%,3%,-2%
O=S(=O)(CCN1CCN(C(c2ccccc2)c2ccccc2)CC1)C(F)(F)F,-5%,1%[57.1 µM],1.6µM*,-48%,2%,5%
COc1ccc(-c2csc(N3CCN(C(=O)c4ccccc4)CC3)n2)cc1,-4%,-3%[57.1 µM],5%[57.1 µM],15%,-8%,0%
CN(C)c1ccc(/C=C/c2cc[n+](C)c3ccc4ccccc4c23)cc1,nt,-7%,15%,nt,nt,nt
O=C(O)CSc1nnc(CNc2cccc(C(F)(F)F)c2)n1Cc1ccco1,2%,6%,-26%,15%,4%,0%
CCCN1CCC(=O)N(C(CSc2ccc(Br)cc2)CC(C)C)CC1 (stereo not drawn),nt,-1%,13%,-12%,nt,nt
CC(C)OC(=O)n1c(=S)oc2ccccc21,5%,10%[57.1 µM],-8%,-50%,-1%,0%
CCCN1C(=O)S/C(=C\c2ccc(N3CCOCC3)o2)C1=O,-6%,-6%[57.1 µM],7.9µM*,?,0%,8%
C/C(=N\NS(=O)(=O)c1ccc(Cl)c([N+](=O)[O-])c1)c1ccc(C)o1,12%,-8%,40µM*,-25%,-2%,1%
Cc1ccc(NC(=O)CSc2nnc(-c3ccccc3)n2C)cc1,nt,3%,1%,nt,nt,nt
O=C(CC1Sc2ncnn2C1=O)Nc1ccc(Br)cc1 (stereo not drawn),13%,12%[57.1 µM],1.4µM*,?,-1%,4%
N#Cc1c(Cl)nc(N/N=C/c2ccccc2)c(Cl)c1Cl,-22%,3%,3%,-24%,2%,0%
COc1ccc(CCC(=O)O)cc1,nt,5%,5%,nt,nt,nt
O=C(Nc1nccs1)[C@@H]1CC=C[C@@H]2CCN(Cc3ccc(Cl)c(Cl)c3)C(=O)[C@@H]21,nt,-5%,1%,nt,nt,nt
COC(=O)C1CCN(C2=C(NS(=O)(=O)c3ccc(Cl)cc3)C(=O)c3ccccc3C2=O)CC1,6%,-4%,-18%,0%[11.4 µM],-6%,-1%
CC(=O)c1ccc(OC(=O)COc2ccccc2Cl)cc1,-1%,2%,18µM*,-37%,-2%,0%
O=C(C[n+]1cnn(CC(=O)c2ccc(Cl)cc2Cl)c1)c1ccc([N+](=O)[O-])cc1,-2%,-7%,50µM*,-14%,2%,0%
Cc1ccc(C(=O)COC(=O)COc2ccccc2[N+](=O)[O-])s1,-3%,-6%,?,-12%,1%,nt
COc1ccc(-c2ccccc2)c2oc(-c3ccco3)cc(=O)c12,nt,7%[57.1 µM],32µM*,-22%,nt,nt
CCCNC(=O)c1nnsc1S(=O)(=O)c1ccc(Cl)cc1,0%,3%[57.1 µM],?,?,0%,9%
COc1cc(N)c(N)cc1OC,nt,7%,12%,nt,nt,nt
Cn1nnnc1Sc1ncnc2scc(Br)c12,6%,5%,5.6µM*,5%,1%,nt
